Laboratory results as given in PubChem BioAssay AID1259343 (VanderVen Lab, College of Veterinary Medicine, Cornell …, 2017).
In all, about 6,200 compounds went through this assay and about 2,900 (47%) were called active. So high a share suggests a set chosen from earlier hits. The list shows a part of the results. A number with no mark means an inactive call. Rule as the data show it: active = inhibition above about 50%; inactive = the rest.

Assay: Mycobacterium tuberculosis growth inhibition, primary screen (AID 1259343)
Details: inhibition: at 10 µM, stronger effect = higher value; outcome: 10 uM
With `CCCS(=O)(=O)N1CCc2[nH]c3ccc(F)cc3c2C1` the inhibition was 22.7%.
For `S=c1[nH]nc(SCC#Cc2ccccc2)s1`, the inhibition was 47.6%.
With `Cc1nn(C(C)(C)C)c(C)c1C(=O)NCC1CCCCCCC1` the inhibition was 80.2% (active).
For `CCOc1ccc(N2C(=O)CSC2c2ccccc2N)cc1` (centres undefined), the inhibition was 90.3% (active).
Work on `CC(C)(C)c1csc(NC(=O)CC2OCCc3ccsc32)n1` (centres undefined) yielded an inhibition of 22.8%.
In the case of `CCOc1cc(C(=O)Nc2cc(C)nn2-c2nc(C)cc(=O)[nH]2)cc(OCC)c1OCC`, the inhibition is reported as 100% (active).
In the case of `Clc1cccc(-c2ccc3nnc(Cl)nc3c2)c1`, the inhibition is reported as 101% (active).
With `CCc1cc(=O)[nH]c(-n2nc(C)cc2NC(=O)c2ccc(Br)o2)n1` the inhibition was 101% (active).
In the case of `COc1ccc(Cl)cc1C(=O)Nc1cc(-c2cccs2)nn1-c1nc(C(C)C)cc(=O)[nH]1`, the inhibition is reported as 101% (active).
In the case of `O=C(Nc1ccccc1)Nc1ccc(Cl)c(Cl)c1`, the inhibition is reported as 95.9% (active).
For `Cc1ccc(CSc2nc(CC(=O)NC3CCCC3)cs2)cc1`, the inhibition was 3.98%.
With `CC(C)(C)C(=O)/C=c1/[nH]c(=O)/c(=C/c2ccc(F)c(Br)c2)s1` the inhibition was 101% (active).
Compound `FC(F)(F)c1ccc(Cn2ccnc2CNC2CCCCC2)cc1` has an inhibition of 21.3%.
Compound `CC1=NN(c2nc(C)cc(C)n2)C(=O)C1Cc1ccccc1Cl` (centres undefined) has an inhibition of -7.67%.
Compound `CN(C1CCCCC1)S(=O)(=O)c1ccc2ccccc2c1` has an inhibition of 38.7%.
For `CC(=O)NC1CCN(Cc2nc(-c3cccc(Oc4ccccc4)c3)oc2C)C1` (centres undefined), the inhibition was 24.9%.
In the case of `CC(=O)CCc1ccc(OCCCOc2ccc(Cl)c3cccnc23)cc1`, the inhibition is reported as 69.7% (active).
For `Cc1cccc(N2CCN(C(C)C(=O)Nc3cc(C)on3)CC2)c1` (centres undefined), the inhibition was 85.9% (active).
In the case of `Cc1ccc(-c2nnc(SCC(=O)N3CCC(C)CC3)o2)cc1`, the inhibition is reported as -35.9%.
Work on `COc1cccc(C(=O)Nc2ccc(Oc3ccc(F)cc3)nc2)c1OC` yielded an inhibition of 45%.
With `OCc1cc(-c2cc3ccccc3o2)on1` the inhibition was 8.03%.
Work on `O=C(O)c1cc(-c2cccc(F)c2)n2nc(-c3ccccc3)cc2n1` yielded an inhibition of 34.3%.
`S=c1[nH]nc(-c2ccc(Cl)cc2)o1` showed an inhibition of 41.4%.
With `c1ccc(Oc2ccc3c(C4CC4)noc3n2)cc1` the inhibition was 72.8% (active).
Compound `COc1ccc(NC(=O)N2CCN(CCCOC(c3ccc(Cl)cc3)c3ccc(Cl)cc3)CC2)cc1` has an inhibition of 10.1%.
For `O=C1CC(C(=O)NCc2ccccc2Cl)c2ccc(F)cc2N1` (centres undefined), the inhibition was 87.3% (active).
For `CNC(=O)COc1ccc(-c2ccccc2Cl)cc1`, the inhibition was 72.2% (active).
Work on `COc1ccc(CC2CN(Cc3ccc(OC)c(F)c3)CCO2)cc1` (centres undefined) yielded an inhibition of 30.9%.
Work on `CSc1nc2ccc(N=Cc3ccc4ncccc4c3)cc2s1` yielded an inhibition of -22.5%.
